Screening results from PubChem BioAssay.
KB-3-1 tox: KB-3-1 parental cell cytotoxicity. KB-3-1 viability, CellTiter-Glo ATP luminescence, 72 h. AID 1347075. Potency, µM (titrated, usually from 46.1 µM), hits mostly cytotoxic. 1.4% of 400,000 active; note: nearly all actives have a fitted effect of over 60% in size
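72 h, 37 °C compound treatment of KB-3-1 parental cells; CellTiter-Glo added, 10 min, luminescence read. Data corrected against DMSO-only plates and normalized before curve fitting.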
HT1080 IDH1KD tx: HT-1080 IDH1 knockdown cell toxicity (counter line). Potency, µM (series often up to 46.1 µM), for the others: at the top dose activity, negative = toxicity, hits mostly cytotoxic. AID 686971. HT-1080 IDH1 knockdown viability, ATP luminescence, 48 h. 2% of 360,000 active;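 note: 0% = DMSO wells and -100% = cell-free medium wells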
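CellTiter-Glo luminescence after 48 h compound exposure at 37 degrees C of IDH1-knockdown HT-1080 cells in 5% FBS RPMI. %Activity scaled between DMSO wells and cell-free media wells, with curves fitted and assigned curve classes.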
KB-V1 cytotox: kills drug-selected multidrug resistant KB-V1 cells; KB-V1 MDR cells viability, CellTiter-Glo, 72 h; Potency, µM (top dose mostly 46.1 µM), most hits filed as cytotoxic; 3.4% of 400,000 active; AID 1347076; note: nearly all actives have a fitted effect of over 60% in size
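Potencies derive from concentration-effect curves fitted to normalized luminescence (CellTiter-Glo) of KB-V1 cells treated for 72 h at 37 degrees C in phenol-red-free DMEM containing 10% FBS.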
HT1080NT lethal: kills 2HG-producing HT-1080-NT fibrosarcoma cells | HT-1080-NT fibrosarcoma viability, CellTiter-Glo ATP luminescence, 48 h | Potency, µM (highest dose often 46.1 µM), for the others: top-dose activity, negative = less viability, most hits filed as cytotoxic | 1.6% of 360,000 active;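 note: NT is the 2HG producing partner of a matched IDH1 knockdown line; 0% = DMSO-treated cells and -100% = media-only wells without cells; nearly all actives have a fitted effect of over 55% in size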
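Toxicity toward the 2HG-producing NT line was scored as %Activity, normalised to DMSO and no-cell wells, from CellTiter-Glo luminescence after 48 hours' treatment.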
Active calls of the source: *; i = inactive; ? = inconclusive; nt = no result given; ! = not active in a repeat; [ ] = remark or other dose. Rows were chosen to be rich in hits. Some 5.7% of all compounds tested hit in one or more screens of this group. Calls come from the whole dose curve; as a rule, active = well fitted curve in the direction sought with a large enough effect; inconclusive = small, poorly fitted or top-dose-only effect, or another doubt; inactive = no such curve, though single readings can be large; an effect the other way counts as inactive or inconclusive. Unless noted, % is set by controls: 0 for no effect and ±100 for the full control effect; potency is the fitted concentration of half-maximal effect.

SMILES	KB-3-1 tox	HT1080 IDH1KD tx	KB-V1 cytotox	HT1080NT lethal
Cc1ccc(NS(=O)(=O)c2cc(C(=O)NCCSc3ccc(C)cc3)ccc2C)cc1	i	?	16µM*	?
O=C(Nc1ccc(Cl)c(Cl)c1)Nc1ccon1	12µM*	-9%	7.3µM*	-24%
Cc1ccc(NC(=O)c2ccc([N+](=O)[O-])o2)c(C)c1	?	?	?	-1%
COc1ccc(CCCc2nnc(SCC(=O)Nc3ccc(C)cc3C)o2)cc1	i	nt	i	nt
COc1ccc(/C=C2\CCn3c2nc2ccccc2c3=O)cc1OC	i	12%	i	11%
COC(=O)c1cc(NC(=O)c2oc(=O)c3ccccc3c2-c2ccccc2)cc(C(=O)OC)c1	i	nt	i	nt
O=c1oc(-c2cccs2)nc2sc3c(c12)CCCC3	i	0%	i	-1%
CC(C)NC(=O)N1[C@H](c2cccs2)[C@@H](C)C(=O)[C@@H](C)[C@@H]1c1cccs1	i	nt	i	nt
Cc1cc(C)c(NS(=O)(=O)c2cc(-c3cnc(C4CC4)o3)ccc2C)c(C)c1	i	nt	i	nt
O=C(NCc1cccnc1)C(=O)NCC(c1ccco1)N1CCN(c2ccccc2)CC1 (configuration not stated)	i	6%	9.2µM*	12%
Cc1cc(N2CCOCC2)nc2ccc(NC(=O)CCC(=O)N3CCN(c4ccccc4)CC3)cc12	i	0%	i	5%
O=C(NC(c1ccco1)c1cc(Cl)c2cccnc2c1O)c1ccsc1 (configuration not stated)	?	nt	i	nt
CCn1nc(C(=O)NNC(=O)c2ccc(OC(F)F)cc2)c2ccccc2c1=O	?	16%	16µM*	2%
O=C1CCCc2c1cc(C(=O)O)c(=O)n2-c1ccccc1	i	-4%	i	4%
CC1CCCN(CCCNC(=O)c2cc3c(s2)-c2ccccc2OC3)C1 (configuration not stated)	?	?	i	21µM*
Cc1[nH]nc2c1C(c1ccccn1)N(c1ccc(Br)cc1)C2=O (configuration not stated)	i	0%	18µM*	-1%
Nc1cc(C(=O)c2ccccc2)ccc1[N+](=O)[O-]	i	-1%	i	5%
CC(=O)Nc1ccc(NC(=O)c2nc(S(=O)(=O)Cc3ccccc3)ncc2Cl)cc1	i	-3%	i	-3%
O=C(NCc1cccc(Cl)c1)c1cc(COc2ccc3ncccc3c2)on1	12µM*	-21%	3.3µM*	-20%
Cn1c2ccccc2c(=O)c2ccc(Cl)cc21	?	0%	13µM*	-1%
COCCCn1c(=N)c(C(=O)NCC2CCCO2)cc2c(=O)n3cc(C)ccc3nc21 (configuration not stated)	i	nt	?	nt
Nc1nc(-c2ccc3c(c2)CCC(=O)N3)cs1	5.2µM*	0%	3.7µM*	1%
Clc1ccc(Cn2cc3c(n2)-c2cc4ccccc4n2C3)cc1	i	nt	i	nt
O=C1c2ccccc2C(=O)N1c1ccccn1	i	nt	i	nt
CCCN1CCN(c2nnc(-n3cccc3C(=O)Nc3cc(Cl)ccc3C)s2)CC1	i	nt	i	nt
SMILES	KB-3-1 tox	HT1080 IDH1KD tx	KB-V1 cytotox	HT1080NT lethal
COc1cc(OC)cc(C(=O)Nc2ccc3c(c2)OCCO3)c1	16µM*!	?	9.2µM*!	?
CC1(C)OC(=O)C2(Cc3cc([N+](=O)[O-])ccc3N3CCCCC32)C(=O)O1 (configuration not stated)	i	nt	i	nt
CCOCCCNC(=S)NNC(=O)CCn1nc(C)c(Br)c1C	i	2.5µM*	15µM*	0.89µM*
Cc1cc(C)n(-c2nc(NC(C)C)nc(NC(C)C)n2)n1	i	0%	?	-1%
Cc1ccc(CNn2cnnc2SCc2ccc(F)cc2)cc1	?	?	15µM*	-27%
CN(C)c1ccc(CNC(=O)c2ccc3c(c2)N(C)C(=O)C2CCCCN32)cc1 (configuration not stated)	i	nt	i	nt
Cc1cc(N2C3CCC2CC(O)(c2ccc(F)cc2)C3)nc(-c2ccccc2)n1 (configuration not stated)	i	-4%[9.24 µM]	i	14µM*
CC(C)Cn1c(-c2cccc(Br)c2)nc2ccccc21	i	nt	i	nt
COc1ccc(OCCCn2cc(/C=C3/C(=N)N4C=C(C)SC4=NC3=O)c3ccccc32)cc1	i	4%	10µM*	5%
Cc1ccc2oc(C(=O)Nc3sc4c(c3C(=O)NCc3ccccc3)CCCC4)cc(=O)c2c1	?	nt	i	nt
COc1ccc(CN(C)C[C@@H]2OCCCC[C@H](C)Oc3ccc(NC(=O)Cc4ccccc4)cc3C(=O)N([C@@H](C)CO)C[C@@H]2C)cc1	i	-25%	i	-23%
COc1cc(C(=O)N/N=C/c2cc([N+](=O)[O-])cs2)cc(OC)c1OC	?	1.5µM*	1.2µM*	2.9µM*
COCCNC(=O)Nc1ccc2c(c1)N(C)C(=O)CS2	i	-2%	i	-6%
CC1=CC(C)(C)N(C(=O)CSc2nnc(-c3ccc(C)cc3)o2)c2ccc(C)cc21	?	-7%	8.2µM*	-2%
COc1cc(NC(=O)CCS(=O)(=O)c2ccc3c(c2)CC(=O)N3C)cc(OC)c1OC	i	nt	i	nt
CC(=O)c1cnc2nc(SCc3ccc(Cl)cc3)nn2c1C	i	-13%	i	-11%
O=C1N[C@@H](c2ccccc2)COC(=O)[C@@H](Cc2ccc(F)cc2)C/C=C\C[C@H]1CC(=O)N(CCO)Cc1ccccc1	21µM*	?	?	?
COc1ccccc1NC(=O)c1cc(=O)c2ccc(C)c(C)c2o1	i	nt	i	nt
C=C1C(=O)c2sccc2C(c2ccc(OC)c(OC)c2)C1COC(C)=O (configuration not stated)	?	2.3µM*	?	2.6µM*
CCc1ccc(NC(=O)Cn2nnc(C(=O)NCc3cccs3)c2N)cc1	i	-4%	i	-3%
CCOC(=O)Cc1csc(NC(=O)CSc2nnc(-n3nc(C)cc3C)c3ccccc23)n1	i	-3%	21µM*	-14%
COc1ccc(S(=O)(=O)N2CCCCCC2)cc1N(C)S(=O)(=O)c1ccc(Cl)cc1	i	-10%	21µM*	?
CNC(=O)/C(C#N)=C/c1c(N(Cc2ccccc2)Cc2ccccc2)nc2c(C)cccn2c1=O	16µM*	?	23µM*	18µM*
CC1(C)Cc2c(cnn2-c2ccccc2)-c2c1c1ccccc1n2CC(O)CCl (configuration not stated)	?	21µM*	?	18µM*
O=C(COc1ccccc1)N/N=C/c1ccc([N+](=O)[O-])o1	15µM*	?	i	?
FC(F)(F)c1nc2ccccc2n2c(-c3c(Cl)cccc3Cl)nnc12	?	-5%	i	-9%
Cc1ccc(C)c(N(C)S(=O)(=O)c2ccc3[nH]cc(C(=O)NC4CCCC4)c(=O)c3c2)c1	i	nt	i	nt
